Where “and” joins values, the source holds several entries; their conditions need not be identical. Equal entries are not always repeated. Compounds without any hit were thinned out: in the full panel of roughly 83,000, 20% have a hit.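 Each cell line was grown in a 96-well plate and treated with one concentration of compound for 48 hours. Values below 10 were considered active.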 Calls of active or inactive are those of the source.

The assay concerns HT29 colon. As to the kind of experiment: NCI-60 one-dose screen, 48 h (100 = growth as untreated, 0 = no growth, -100 = all killed). The note with it: 10 µM unless noted.
With `O=C(O)C1(C(=O)O)CCC1.[NH2-].[NH2-].[Pt+2]`, the growth is 106% (inactive) and 89.3% (inactive).

Take `CC1(C)[C@@H](OC(=O)CCC(=O)O)CC[C@]2(C)[C@H]3C(=O)C=C4[C@@H]5C[C@@](C)(C(=O)O)CC[C@]5(C)CC[C@@]4(C)[C@]3(C)CC[C@@H]12`: the growth is 103% (inactive) and -8.67% (active).

Take `CCNC(=O)Nc1ccc(-c2nc3c(c(N4CCOC[C@@H]4C)n2)CCN(C2COC2)C3)cc1`: the growth was 49.7% (inactive) and 15.9% (inactive).

On to `O=C1C2=C(C(=O)c3ccccc31)C(O)(S(=O)(=O)O)C(O)(S(=O)(=O)O)C1N=CC=CC21` (stereo not given), for which the growth was 46.6% (inactive) and 21.4% (inactive).

For `COc1ccc2c(=O)cc(-c3ccccc3)[nH]c2c1`, the growth is -3.3% (active) and 5.55% (active).

Turning to `COc1cc(Nc2nc3ccccc3nc2NS(=O)(=O)c2ccc(NC(=O)c3ccc(C)c(OC)c3)cc2)cc(OC)c1`, the growth was 53.7% (inactive) and 5.41% (active).

As for `COc1cc(-c2nccc3cc4c(cc23)OCO4)cc(OC)c1OC`, the growth is 1.74% (active) and 5.6% (active).

For `CCN(CC)CCC(CNc1ccnc2cc(Cl)ccc12)c1ccc(OC)cc1` (stereo not given), the growth was 26.4% (inactive) and 14% (inactive).

Take `CC(=O)Nc1ccc(O)cc1`: the growth was 99.8% (inactive) and 96.8% (inactive) and 108% (inactive).

In the case of `c1ccc2c(CC3=NCCN3)cccc2c1`, the growth is 103% (inactive) and 96.3% (inactive).

The values above are taken from PubChem BioAssay (NCI).
